Measurements from PubChem BioAssay (Tox21).
Inconclusive results are not listed. Activity calls are given as the source filed them. Unless noted, calls come from the whole dose curve; as a rule, active = well fitted curve in the direction sought with a large enough effect in the repeat runs; inconclusive = weak or mixed curves; inactive = no such curve, though single readings can be large; an effect the other way counts as inactive or inconclusive.

Tests used:
[1] = qHTS assay to identify small molecule agonists of the peroxisome proliferator-activated receptor delta (PPARd) signaling pathway - cell viability counter screen (AID 743211); note: nearly all actives have a fitted effect of over 55% in size
Procedure, shortened: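 PPARd-bla HEK293H cells (3000/well) were pre-incubated 5 h at 37 C, then exposed to compound for 17 h at 37 C. After 2 h with LiveBLAzer substrate, CellTiter-Glo was added to the same wells; luminescence read after 30 min at room temperature.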

[2] = target: Peroxisome proliferator-activated receptor delta (Homo sapiens) (UniProt Q03181); experiment: qHTS assay to identify small molecule agonists of the peroxisome proliferator-activated receptor delta (PPARd) signaling pathway (AID 743212; calls by dose curve)
Procedure, shortened: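 Quantitative high-throughput agonist screen in a HEK293H beta-lactamase reporter line under UAS control. Compounds in DMSO, at 37 C. Fluorescence read after 2 h with FRET substrate at room temperature.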

[3] = qHTS assay to identify small molecule antagonists of the peroxisome proliferator-activated receptor delta (PPARd) signaling pathway - cell viability counter screen (AID 743213); note: nearly all actives have a fitted effect of over 50% in size
Procedure, shortened: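 PPARd-bla HEK293H cells were treated with compounds plus agonist L165041 (300 nM final) for 17 h at 37 C. Viability was then read in the same wells by CellTiter-Glo luminescence after 30 min at room temperature.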

[4] = target: Peroxisome proliferator-activated receptor delta (Homo sapiens) (UniProt Q03181); experiment: qHTS assay to identify small molecule antagonists of the peroxisome proliferator-activated receptor delta (PPARd) signaling pathway (AID 743215; active = well fitted inhibition curve with a large enough effect in the signal ratio in the repeat runs, not every such curve was filed as active; the % refers to the signal ratio;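 note: cells stimulated with agonist L165041 at 300 nM final during compound exposure; series mostly up to about 62 µM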)
Procedure, shortened: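 Antagonist-mode beta-lactamase reporter screen: HEK293H cells with UAS-bla under PPARd control, stimulated by 300 nM L165041 (final) alongside test compound for 17 h at 37 C, then FRET fluorescence after 2 h substrate incubation.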

[5] = qHTS assay to identify small molecule agonists of the farnesoid-X-receptor (FXR) signaling pathway - cell viability counter screen (AID 743218); note: nearly all actives have a fitted effect of over 45% in size
Procedure, shortened: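 In GeneBLAzer FXR-UAS-bla HEK 293T cells, compounds act for 16 h at 37 C. Cell viability is then scored in the reporter wells by CellTiter-Glo, 30 min at RT, luminescence.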

[6] = qHTS assay to identify small molecule antagonists of the farnesoid-X-receptor (FXR) signaling pathway - cell viability counter screen (AID 743221; active = well fitted cell-killing curve with a large enough effect in the repeat runs, not every such curve was filed as active; note: nearly all actives have a fitted effect of over 50% in size)
Procedure, shortened: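 GeneBLAzer FXR-UAS-bla HEK 293T cells, compound plus chenodeoxycholic acid (50 uM final), 16 h at 37 C. CellTiter-Glo added to the same wells after the beta-lactamase read; luminescence read after 30 min at room temperature as viability.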

[7] = target: Vitamin D3 receptor (Homo sapiens) (UniProt P11473); experiment: qHTS assay to identify small molecule antagonists of the vitamin D receptor (VDR) signaling pathway (AID 743223; active = well fitted inhibition curve with a large enough effect in the signal ratio in the repeat runs, not every such curve was filed as active; the % refers to the signal ratio)
Procedure, shortened: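 VDR-bla cells were treated with compound plus 3 nM final 1alpha,25-dihydroxyvitamin D3 for 16 h at 37C. Beta-lactamase reporter read by B/G FRET substrate fluorescence after 2 h at room temperature. qHTS format.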

[8] = target: Vitamin D3 receptor (Homo sapiens) (UniProt P11473); experiment: qHTS assay to identify small molecule agonists of the vitamin D receptor (VDR) signaling pathway (AID 743222; calls by dose curve)
Procedure, shortened: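 Agonist activity measured in VDR-bla reporter cells. Exposure 16 h, 37C, 5% CO2; detection by B/G FRET substrate, 2 h RT.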

[9] = target: Bile acid receptor (Homo sapiens) (UniProt Q96RI1); experiment: qHTS assay to identify small molecule antagonists of the farnesoid-X-receptor (FXR) signaling pathway (AID 743217; active = well fitted inhibition curve with a large enough effect in the signal ratio in the repeat runs, not every such curve was filed as active; the % refers to the signal ratio)
Procedure, shortened: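 Beta-lactamase reporter under UAS control in HEK 293T cells; compound exposure 16 h at 37 °C in the presence of chenodeoxycholic acid (50 uM final); signal from B/G FRET substrate after 2 h at room temperature.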

[10] = target: Bile acid receptor (Homo sapiens) (UniProt Q96RI1); experiment: qHTS assay to identify small molecule agonists of the farnesoid-X-receptor (FXR) signaling pathway (AID 743220; active = well fitted activation curve with a large enough effect in the signal ratio in the repeat runs, not every such curve was filed as active; the % refers to the signal ratio)
Procedure, shortened: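 Beta-lactamase reporter under UAS control in GeneBLAzer FXR HEK 293T cells (5000/well) measured with LiveBLAzer FRET substrate after 2 h at room temperature. Compound exposure lasted 16 h at 37C.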

Measured: Potency

Chain of Bile acid receptor (Homo sapiens) (Q96RI1 whole entry, looked up): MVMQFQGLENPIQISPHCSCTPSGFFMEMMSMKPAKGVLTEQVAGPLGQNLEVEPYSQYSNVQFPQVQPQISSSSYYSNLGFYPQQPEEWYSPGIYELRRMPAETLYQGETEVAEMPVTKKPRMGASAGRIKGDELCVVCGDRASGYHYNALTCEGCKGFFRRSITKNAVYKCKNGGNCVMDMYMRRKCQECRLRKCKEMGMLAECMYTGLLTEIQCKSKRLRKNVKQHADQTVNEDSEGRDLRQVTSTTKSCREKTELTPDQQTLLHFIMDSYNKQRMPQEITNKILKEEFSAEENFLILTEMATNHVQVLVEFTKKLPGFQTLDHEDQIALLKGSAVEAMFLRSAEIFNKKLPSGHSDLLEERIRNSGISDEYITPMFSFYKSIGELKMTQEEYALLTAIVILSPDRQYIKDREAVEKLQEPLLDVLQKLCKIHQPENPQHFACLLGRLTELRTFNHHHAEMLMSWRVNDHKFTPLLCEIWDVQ
Chain of Vitamin D3 receptor (Homo sapiens) (P11473 whole entry, looked up): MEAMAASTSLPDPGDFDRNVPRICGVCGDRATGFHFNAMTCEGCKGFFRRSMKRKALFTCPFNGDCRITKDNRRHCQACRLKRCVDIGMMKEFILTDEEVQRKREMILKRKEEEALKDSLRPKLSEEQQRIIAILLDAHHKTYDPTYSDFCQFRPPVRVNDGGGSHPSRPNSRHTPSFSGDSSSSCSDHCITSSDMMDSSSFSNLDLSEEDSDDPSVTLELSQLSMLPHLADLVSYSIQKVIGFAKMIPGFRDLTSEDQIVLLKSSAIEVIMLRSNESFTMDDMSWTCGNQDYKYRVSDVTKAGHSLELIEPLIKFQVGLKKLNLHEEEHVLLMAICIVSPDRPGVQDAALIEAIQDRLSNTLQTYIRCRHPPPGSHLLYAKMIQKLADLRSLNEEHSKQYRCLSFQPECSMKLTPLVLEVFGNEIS
Chain of Peroxisome proliferator-activated receptor delta (Homo sapiens) (Q03181 whole entry, looked up): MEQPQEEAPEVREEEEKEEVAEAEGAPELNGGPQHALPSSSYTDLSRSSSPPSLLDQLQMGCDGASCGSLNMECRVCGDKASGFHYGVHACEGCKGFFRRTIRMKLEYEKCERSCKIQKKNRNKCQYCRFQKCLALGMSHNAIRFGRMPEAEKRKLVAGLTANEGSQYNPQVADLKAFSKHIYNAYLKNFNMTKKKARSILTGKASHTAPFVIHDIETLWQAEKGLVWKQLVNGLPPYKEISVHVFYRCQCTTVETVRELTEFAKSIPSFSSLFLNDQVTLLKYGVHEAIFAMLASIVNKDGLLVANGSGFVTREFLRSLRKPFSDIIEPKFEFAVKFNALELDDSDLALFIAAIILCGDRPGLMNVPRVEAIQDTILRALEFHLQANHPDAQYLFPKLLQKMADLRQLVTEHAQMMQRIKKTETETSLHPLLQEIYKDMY

C/C(=N/NC(=O)c1ccncc1)C(=O)O
not listed: [8] | [9] | [10]
inactive: all other assays above

C[C@@H]1C[C@H]2[C@@H]3CCC4=CC(=O)C=C[C@]4(C)[C@@]3(F)[C@@H](O)C[C@]2(C)[C@H]1C(=O)CO
not listed: [9] | [10]
inactive: all other assays above

OC(CCCN1CCCCC1)(c1ccccc1)c1ccccc1
not listed: [5] | [9] | [10]
inactive: all other assays above

CCCCCCCC/C=C\CCCCCCCC(=O)OC
not listed: [5] | [9] | [10]
inactive: all other assays above

OC/C(Br)=C(\Br)CO
not listed: [9] | [10]
inactive: all other assays above

O=S(=O)(c1ccccc1)c1ccc(Cl)cc1
not listed: [9] | [10]
inactive: all other assays above

Nc1ccc(Cl)cc1[N+](=O)[O-]
not listed: [9] | [10]
inactive: all other assays above

O=C(O)c1ccccc1NCCc1ccccc1
inactive: [1] | [2] | [3] | [4] | [6] | [7]

CCOC(=O)c1ccccc1OC
not listed: [8] | [9] | [10]
inactive: all other assays above

CCCOC(=O)c1ccc(N)cc1
not listed: [8] | [9] | [10]
inactive: all other assays above

OCC1CC=CCC1 (configuration not stated)
inactive: [1] | [2] | [3] | [4] | [6] | [7]

O=C(NCCCN1CCOCC1)c1ccc(Cl)cc1
not listed: [9] | [10]
inactive: all other assays above

CC(C)C(OC(=O)c1ccccc1)C(C)(C)COC(=O)c1ccccc1 (configuration not stated)
not listed: [8] | [9] | [10]
inactive: all other assays above

CCOC(=O)CC(=O)C(=O)OCC
not listed: [4] | [7]
inactive: all other assays above

Nc1nccs1
not listed: [9] | [10]
inactive: all other assays above

Nc1ccc(S(=O)(=O)O)c(N)c1
not listed: [9] | [10]
inactive: all other assays above

CCCCCCOC(=O)CCCCCCCC(=O)OCCCCCC
inactive: [1] | [2] | [3] | [4] | [6] | [7]

CC(Cl)C(Cl)Cl (configuration not stated)
not listed: [9] | [10]
inactive: all other assays above

Cc1ccc(/C=N/n2c(-c3ccccc3)csc2=S)cc1
not listed: [9] | [10]
inactive: all other assays above

O=Cc1c(Cl)cccc1Cl
not listed: [9] | [10]
inactive: all other assays above

O=C(OCCOCCO)c1ccccc1Nc1cccc(C(F)(F)F)c1
not listed: [5] | [9] | [10]
inactive: all other assays above

COC(=O)[C@@H]1CC2=CC(=O)CC[C@]2(C)[C@@]23O[C@@H]2C[C@@]2(C)[C@@H](CC[C@@]24CCC(=O)O4)[C@H]13
not listed: [9] | [10]
inactive: all other assays above

Cc1ccnc2ccccc12
not listed: [9] | [10]
inactive: all other assays above

CCC(Cc1ccccc1)(C(=O)c1ccc(N2CCOCC2)cc1)N(C)C (configuration not stated)
not listed: [5] | [7] | [9]
inactive: all other assays above

CCCCCCCCCCCCCCCCBr
not listed: [9] | [10]
inactive: all other assays above

CCOc1cc(N)c(Cl)cc1C(=O)NCC1CN(Cc2ccc(F)cc2)CCO1 (configuration not stated)
not listed: [5] | [9]
inactive: all other assays above

O=C(CCCCCCC(=O)Nc1ccccc1)NO
inactive: [1] | [2] | [3] | [4] | [6] | [7]

Brc1cc(-c2ccc(Br)c(Br)c2Br)cc(Br)c1Br
not listed: [5] | [9] | [10]
inactive: all other assays above

C=CC(C)(O)CCCC(C)CCCC(C)CCCC(C)C (configuration not stated)
not listed: [8] | [9] | [10]
inactive: all other assays above

CCC(C)(O)CCC=C(C)C (configuration not stated)
not listed: [9] | [10]
inactive: all other assays above
